From PubChem BioAssay (Tox21)
Inconclusive results are not listed. Where a call stands in place of a potency, no number is given. A number with no mark means an inactive call. Calls of active or inactive are those of the source. Calls follow the shape of the dose curve; as a rule, active = well fitted cell-killing curve with a large enough effect in the repeat runs; inconclusive = weak or mixed curves, or effect the other way; inactive = no such curve, though single readings can be large or run the other way.

assay: Caspase-3/7 induction in CHO-K1 cells by small molecules, qHTS cell viability counter screen (AID 1346979); settings: CellTiter-Fluor fluorescence, 17 h; series mostly up to 92.4 µM; also: nearly all actives have a fitted effect of over 35% in size
Text: National Center for Advancing Translational Sciences [NCATS]
NIH Chemical Genomics Center [NCGC]
U.S. Environmental Protection Agency [EPA]
National Institutes of Environmental Health Sciences [NIEHS]
National Toxicology Program [NTP]
U.S. Food and Drug Administration [FDA]
Apoptosis is a process of programmed cell death and plays a central role in the development of multicellular organisms. It is a highly regulated process and induces cell death by activating caspases, which are the members of cysteine aspartic acid-specific protease (caspase) family. Caspases involved in apoptosis are classified by their mechanism of action as initiator caspases (caspase-2, -8, -9 and -10) and executioner caspases (caspase-3, -6, and -7). Inhibition of apoptosis results in number of cancers, autoimmune diseases, inflammatory diseases and viral infection. To identify small molecule compounds that induce apoptosis, a homogeneous, luminescent Caspase-Glo 3/7 assay was used. Wild type CHO-K1 cells were used to screen Tox21 libraries for identifying caspase-3/7 activity inducers. Also cytotoxicity of the compounds was tested in parallel by measuring the cell viability using CellTiter-Fluor assay system in the same wells.
Tox21 Assay Protocol Summary:
CHO-K1 cells were dispensed at 1,500 per well in 5uL of culture medium into white solid bottom 1536-well plates (Corning Life Sciences, Corning, NY) using a Multidrop Combi (Thermo Scientific, Waltham, MA) dispenser. The assay plates were incubated at 37 C and 5% CO2 for 5hr, and then 23nL of compounds dissolved in DMSO and positive control were transferred using a Pintool station (Wako, San Diego, CA). The assay plates were incubated at 37C and 5% CO2 for 17hr. For cytotoxicity read, after 16hr incubation at 37C, 1uL CellTiter-Fluor reagent (Promega Corporation, Madison, WI) was added to each well of the assay plates using Flying Reagent Dispenser (FRD, Aurora Discovery, San Diego, CA). After 1hr incubation at 37C and 5% CO2, the fluorescence signal was quantified using a ViewLux plate reader (PerkinElmer, Shelton, CT).

| Structure (SMILES) | Potency | activity change, negative = cytotoxicity |
| --- | --- | --- |
| CCCC(=O)C(C)=O | inactive |  |
| CC(=O)c1sc(C)nc1C | inactive |  |
| NCCN1CCOCC1 | inactive |  |
| CCCCN | inactive |  |
| CCc1ccc(C=O)cc1 | inactive |  |
| CCCCCCOC(=O)CC | inactive |  |
| C=C(C)C1CCC(C)(O)CC1 (stereo not given) | inactive |  |
| C[Si](C)(C)C | inactive |  |
| O=C(O)Cc1ccc(Cl)cc1Cl | inactive |  |
| COc1cc(NS(=O)(=O)c2ccc(N)cc2)nc(OC)n1 | inactive |  |
| CC1=CCC(C(C)C)=CC1 | inactive |  |
| Cc1cccc2nccnc12 | inactive |  |
| COc1cc(N)ccc1C | inactive |  |
| NC(CO)C(=O)NNCc1ccc(O)c(O)c1O (stereo not given) | inactive |  |
| CCCCCCCCSCC | inactive |  |
| CCN(CC)CC(=O)Nc1c(C)cccc1C | inactive |  |
| CC(C)NCC(O)COc1ccc(COCCOC(C)C)cc1 (stereo not given) | inactive |  |
| CC(C)(C)OC(=O)c1ccc(O)cc1 | inactive |  |
| CC1(C)S[C@@H]2[C@H](N=CN3CCCCCC3)C(=O)N2[C@H]1C(=O)O | inactive |  |
| C#CC(C)N(C)C(=O)Nc1ccc(Cl)cc1 (stereo not given) | inactive |  |

| Structure (SMILES) | Potency | activity change, negative = cytotoxicity |
| --- | --- | --- |
| CN(CCOc1ccc(NS(C)(=O)=O)cc1)CCc1ccc(NS(C)(=O)=O)cc1 | inactive |  |
| COc1ccc(Br)c(C)c1 | inactive |  |
| CCn1ccc(NS(=O)(=O)c2ccc(N)cc2)nc1=O | inactive |  |
| CN(C)CCOCCO | inactive |  |
| CC(=O)/C=C/C1C(C)=CCC(C)C1(C)C (stereo not given) | inactive |  |
| O=Cc1ccc(Cl)c(Cl)c1 | inactive |  |
| CC(C)C(=O)OCCc1ccccc1 | inactive |  |
| O=C(CCN1CCN(CCO)CC1)N1c2ccccc2Sc2ccc(C(F)(F)F)cc21 | inactive |  |
| C=C(C)C(=O)OCc1ccccc1 | inactive |  |
| CC(C)c1ccc2cc(C(C)C)ccc2c1 | inactive |  |
| CCCCNc1ccc(C(=O)OCCN(C)C)cc1 | inactive |  |
| CC(C)(C)NC(N)=O | inactive |  |
| CN1CCN(CC(=O)N2c3ccccc3C(=O)Nc3cccnc32)CC1 |  | 7.7% [at 8.39 µM] |
| OCCCCC(O)CO (stereo not given) | inactive |  |
| CNS(=O)(=O)CCc1ccc2[nH]cc(C3CCN(C)CC3)c2c1 | inactive |  |
| CCCCCCN | inactive |  |
| CCCCC(CC)COCCO (stereo not given) | inactive |  |
| CC1COc2ccccc2N1 (stereo not given) | inactive |  |
| COc1cc2c(cc1OC)C(=O)CC2 | inactive |  |
| CC(CO)c1ccccc1 (stereo not given) | inactive |  |
